hcDAF-12 act: H. contortus DAF-12 nuclear receptor activators, primary screen, cell-based, luminescence, HEK293, lit1-tk-luc reporter. HEK293 hcDAF-12 lit1-tk-luc reporter; 0% DMSO, 100% Δ7-dafachronic acid. activation, % at 6.8 µM. AID 652067, 2013. hit rate 1.4% among 370,000;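 active = activation above the mean of all tested compounds plus 3 SD, cut at about 5.5% in these data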;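 also: 100% = response to 3 µM Δ7-dafachronic acid high control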
AHR activator: AHR activators, primary screen, cell-based, luminescence, luciferase reporter, human; AHR-responsive luciferase reporter cells; activation, % at 5 µM; hit rate 2.5% among 320,000; AID 2796, 2010; in the data active = activation above about 47%;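 also: 0% = vehicle wells and 100% = reference agonist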
DAX1 inh-1: DAX1 (NR0B1) inhibitors on StAR promoter, primary screen, cell-based, luminescence, SF-1 (NR5A1), full-length DAX-1; HEK293T StAR-luciferase reporter, SF-1/DAX-1 repression relief; inhibition, % at 6.8 µM; hit rate 1.1% among 370,000; AID 652010, 2013;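 active = inhibition above the mean over all tested compounds plus 3 SD, cut at about 3.6% in these data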;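 also: 0% = DAX-1 cells with DMSO and 100% = cells lacking DAX-1 with DMSO; higher inhibition means more luminescence from relief of DAX-1 repression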
ssDAF12 agonist: S. stercoralis DAF-12 nuclear receptor activators, primary screen, cell-based, luminescence, HEK293, GRIP1 co-expression, lit1-tk-luc; Nuclear hormone receptor DAF-12 (Strongyloides stercoralis); HEK293 ssDAF-12/GRIP1 lit1-tk-luc reporter; % of 3 µM dafachronic acid response; hit rate 1% among 370,000; activation, % at 6.8 µM;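 active = activation above the mean over all tested compounds plus 3 SD, cut at about 0.9% in these data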;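 also: 0% = DMSO-only wells and 100% = 3 µM delta7-dafachronic acid wells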
hgDAF12 agonist: H. glycines DAF-12 receptor agonists, primary screen, cell-based, luminescence, HEK293, GAL4 fusion, UAS-luciferase; HEK293 GAL4-hgDAF12 UAS-luciferase reporter, agonist luminescence; normalized to butyrate control; hit rate 1.8% among 370,000; activation, % at 6.8 µM;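 active = activation above a cutoff set at the mean of all screened compounds plus 3 SD, cut at about 10% in these data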;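 also: 0% = DMSO wells and 100% = sodium butyrate wells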
DAX1 inh-2: DAX1 (NR0B1) inhibitors, primary screen, cell-based, HEK293, Gal4-DAX1, luciferase luminescence | inhibition, % at 6.75 µM | Nuclear receptor subfamily 0 group B member 1 (Homo sapiens), P51843 | hit rate 0.99% among 340,000 | HEK293 Gal4-DAX1 luciferase reporter | AID 504766, 2011;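 active = inhibition above the mean over all tested compounds plus 3 SD, cut at about 4.2% in these data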;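 also: 0% = DAX1-transfected cells with DMSO and 100% = empty-vector control cells with DMSO; inhibition shows as a rise in luminescence from relieved DAX1 repression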
Target sequence (P51843 207-470 limits assumed): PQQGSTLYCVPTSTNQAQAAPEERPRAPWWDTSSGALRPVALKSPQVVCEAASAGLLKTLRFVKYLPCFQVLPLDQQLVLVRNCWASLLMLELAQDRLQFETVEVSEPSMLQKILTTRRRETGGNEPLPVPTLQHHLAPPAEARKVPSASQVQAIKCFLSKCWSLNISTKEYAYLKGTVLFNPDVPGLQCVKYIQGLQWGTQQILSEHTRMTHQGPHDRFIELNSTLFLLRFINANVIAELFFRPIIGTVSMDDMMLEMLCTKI
An asterisk follows results filed as active; · = no result shown. Compounds with a hit are over-represented: about 5.7% of the library has one in this group of screens.

SMILES	hcDAF-12 act	AHR activator	DAX1 inh-1	ssDAF12 agonist	hgDAF12 agonist	DAX1 inh-2
Cc1oc2c(c1C(=O)c1ccccc1)C(=O)C(=O)c1ccccc1-2	-1.3	63.6*	-5.0	-1.6	-3.8	-0.5
CCC(=O)Nc1ccc(S(=O)(=O)Nc2ccccn2)cc1	5.0	1.7	0.8	1.4*	2.5	-0.4
O=C(NC1CCCCC1)c1sc(N2CCOCC2)nc1-c1ccccc1	-1.4	2.4	-0.4	-1.2	-4.1	0.8
CCC(=O)NCCc1nc2cc(NC(=O)c3cccs3)ccc2n1C	2.5	5.9	3.6*	-0.7	3.4	0.1
Cn1c(SCC(=O)Nc2ccc(F)cc2F)nnc1-c1cccnc1	-1.7	48.0*	1.4	-1.3	1.5	2.7
Cn1c(O)c(N=Nc2ccc(F)cc2)c2ccccc21	5.6*	43.6	0.1	0.1	1.8	-0.7
CCOC(=O)COc1ccccc1/C=N\NC(=O)c1cc2c(ccc3ccccc32)o1	-0.2	·	-0.4	-0.6	1.5	-1.2
COc1ccc(OCc2cc(C(=O)NC3CCOCC3)no2)c2ccccc12	6.3*	17.1	-2.2	-0.1	3.0	-0.4
CNS(=O)(=O)c1ccc(NC(=O)c2cc(-c3ccncc3)nc3ccc(Cl)cc23)cc1	1.0	8.8	0.0	-0.6	1.5	0.9
Cc1ccc(C)c(N(CC(=O)Nc2ccc(-c3nc4ccc(C)cc4s3)cc2)S(C)(=O)=O)c1	-1.5	6.9	-0.3	1.6*	0.8	-1.6
O=C(N[C@H](Cc1ccccc1)C(=O)NCc1ccc(OC(F)(F)F)cc1)[C@H]1O[C@@H](n2ccc(=O)[nH]c2=O)[C@H](O)[C@@H]1O	-0.6	·	-0.4	-1.0	0.8	·
Cc1ccc2nc(NC(=O)COC(=O)c3ccncc3)sc2c1	0.6	13.1	2.0	-1.0	8.8	0.4
O=C(N/N=C/c1ccc([N+](=O)[O-])o1)C1CCCC1	-0.4	9.8	-5.8	-1.5	-6.5	-1.3
COc1cccc(OC(C)CCN2CCC(C(O)(c3ccccc3)c3ccccc3)CC2)c1 (stereo not drawn)	2.6	·	-0.9	0.9*	0.8	·
COc1ccc([N+](=O)[O-])cc1NC(=O)CSc1ncccn1	0.2	5.7	0.1	-1.6	1.0	·
CCCCCCCCN1C(=O)[C@H](CC(=O)NCCC(C)C)C[C@@]2(C(=O)OC)CC(C)(C)CC=C12	-0.4	·	-0.4	-1.1	1.9	·
COc1cc(OC)cc(C(=O)NCC(=O)NC(C)c2ccccc2)c1 (stereo not drawn)	-0.6	7.8	-0.2	-1.3	2.2	0.2
Cc1ccc2[nH]c(=O)c(C3C(C#N)=C(N)Oc4c3ccc3cccnc43)cc2c1 (stereo not drawn)	2.9	16.2	0.9	1.1*	4.6	1.1
Cc1nn(CC(=O)N2CCC(C)CC2)c(=O)c2nn(-c3ccccc3)c(C)c12	-1.4	-2.8	-0.1	-1.3	0.7	-0.2
COc1cc(Cl)ccc1OCc1cc(C(=O)NCC(C)(C)N2CCOCC2)no1	1.9	·	1.2	-0.6	5.6	-0.6
Cc1cccc(OCCOCCSc2ncccn2)c1	3.2	61.8*	1.3	-0.7	3.8	-0.7
Cc1ccc(C(=O)N/N=C\c2sccc2C)cn1	-0.1	9.3	0.9	-1.1	1.4	-0.2
Cc1cc(Br)cn2c(Cc3cccc(F)c3)c(-c3ccccc3)nc12	-1.8	·	-1.2	-1.6	-0.3	·
Cc1c(O)ccc(C(=O)COc2ccc(F)cc2)c1O	1.4	-4.6	1.0	-0.9	11.7*	2.6
Cc1oc2cc3oc(=O)c(CCC(=O)NCCN4CCOCC4)c(C)c3cc2c1C	-0.6	-1.2	1.2	-1.5	2.5	2.0
SMILES	hcDAF-12 act	AHR activator	DAX1 inh-1	ssDAF12 agonist	hgDAF12 agonist	DAX1 inh-2
Cc1cc(-c2nnc(SCC(=O)Nc3cccc(Cl)c3)n2N)n[nH]1	1.0	15.0	0.5	-0.9	1.8	-0.1
O=C(CCN1C(=O)S/C(=C\c2ccc(F)cc2)C1=O)Nc1ccc(O)cc1C(=O)O	-0.7	1.6	0.6	-1.7	3.1	1.4
Cn1c(N/N=C/c2c[nH]c3ccccc23)nc2ccccc21	5.6*	56.2*	0.5	0.6	-0.8	0.8
Nc1cc(=O)[nH]c(SCC(=O)Nc2nc3ccc([N+](=O)[O-])cc3s2)n1	·	3.6	·	·	·	·
Cc1ccc(S(=O)(=O)Nc2cccc(C(=O)NCc3ccc(S(N)(=O)=O)cc3)c2)cc1	0.4	0.6	0.0	-0.9	0.6	0.3
CCN(Cc1ccccc1)S(=O)(=O)c1cn(C)cn1	-0.2	-1.7	-0.2	-1.0	12.6*	0.6
CCC(=O)Nc1nnc(/C=C/c2ccccc2)s1	0.0	7.3	1.1	-0.7	6.1	5.3*
CCn1c(Sc2nc(C)nc3scc(-c4cccs4)c23)n[nH]c1=O	-1.5	3.4	-0.3	-1.3	-2.9	-1.4
Cn1c(=O)c2[nH]c(-c3ccccc3O)nc2n(C)c1=O	·	40.6	·	·	·	·
COC(=O)C(C)N1C(=O)S/C(=C/c2cc(C)n(C(C)C)c2C)C1=O (stereo not drawn)	1.8	3.4	1.9	-0.7	11.5*	-0.3
COc1ccc(N=Cc2nc(-c3ccccc3)oc2OC(=O)c2ccccc2)cc1	5.5	23.9	3.7*	0.6	11.9*	0.8
O=C(COC(=O)CNC(=O)c1ccc(Cl)c([N+](=O)[O-])c1)NC(=O)c1ccccc1	-0.8	56.9*	0.0	-1.1	0.0	0.3
c1ccc2c(c1)CCc1c(-c3ccncc3)n[nH]c1-2	3.7	44.0	-2.8	1.6*	0.6	2.3
O=C(C[n+]1ccccc1)N1c2ccccc2Sc2ccccc21	-1.6	-0.9	-0.9	-0.9	-1.0	4.5*
CS(=O)(=O)N(CC(=O)Nc1ccc2c(c1)OCO2)Cc1ccc(Cl)cc1	-0.3	65.2*	-0.2	-1.3	-1.9	-0.5
c1ccc(CN2CCOCC2)cc1	1.1	-1.0	0.1	-1.1	0.2	-0.2
COc1ccc(CC(=O)NCC2CCN(C(=O)C(=O)c3cc4ccccc4o3)CC2)cc1	-1.5	·	0.5	-0.8	-2.2	·
CC1CCc2c(sc(NC(=O)c3nc4ncccn4n3)c2C#N)C1 (stereo not drawn)	-2.4	1.8	-0.1	-1.3	3.7	4.4*
Cc1cc(N/N=C/c2ccco2)c2ccccc2n1	-1.6	2.6	-0.1	-1.0	-0.9	-0.4
O=C(C(=O)N1CCN(C(=O)c2cccs2)CC1)c1cccc(C(F)(F)F)c1	-0.7	·	0.6	-1.3	-1.6	·
Cn1c(-c2ccccc2)cc(=O)cc1-c1ccccc1	1.4	·	0.8	-1.1	0.6	0.4
O=c1c2ccccc2nnn1COc1cccc2ccccc12	0.0	14.8	1.4	1.1*	9.8	1.6
COc1ccc2c(c1)sc1nc(-c3ccccc3)cn12	-3.1	56.5*	-1.9	-2.0	-13.1	-4.6
CCN1CC=C2C(C#N)=C(N)C(C#N)(C#N)C(CCc3ccccc3)C2C1 (stereo not drawn)	2.7	46.6	0.3	1.0*	1.1	0.4
